In PubChem BioAssay (NCI):
This is part of a sample that, as a whole, favours compounds with a hit. Of some 79,000 tested, about 15% had one in any assay. Active and inactive are the calls of the source. Cut-off read from the data, not from the text of the source: active = growth inhibition above about 70%; inactive = the rest.

How the values were obtained:
[1] = NCI Yeast Anticancer Drug Screen. Data for the rad52 strain (AID 147);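 note: 0% = growth of vehicle-treated control cultures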; details: S. cerevisiae rad52 mutant growth inhibition, active compounds read high
Method in brief: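 Measured: yeast growth inhibition. System: strain with a defined DNA damage repair alteration. Reference: vehicle-treated control cultures.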

[2] = NCI Yeast Anticancer Drug Screen. Data for the wt1 strain (AID 149);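 note: 0% = growth of vehicle-treated wt1 cultures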; details: S. cerevisiae wt1 strain (SPY 50644) growth inhibition, active compounds read high
Method in brief: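 Measured: growth of wt1 yeast under compound versus vehicle treatment, reported as inhibition.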

[3] = NCI Yeast Anticancer Drug Screen. Data for the rad50EPP+ strain (AID 151);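 note: 0% = growth of vehicle-treated control cultures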; details: S. cerevisiae rad50 mutant strain, active compounds read high
Method in brief: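 One strain with a rad50 alteration (rad50EPP+) was compound-treated, its growth then compared to that of vehicle controls.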

[4] = NCI Yeast Anticancer Drug Screen. Data for the mgt1 strain (AID 153); details: S. cerevisiae mgt1 mutant growth inhibition, active compounds read high
Method in brief: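 After exposure of the mgt1 yeast mutant to compound, growth was measured and reported as inhibition compared with vehicle controls.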

[5] = NCI Yeast Anticancer Drug Screen. Data for the rad50 strain (AID 155);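 note: 0% = growth of vehicle-only cultures of the same strain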; details: S. cerevisiae rad50 strain growth inhibition, active compounds read high
Method in brief: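 Growth of the mutant yeast was measured after compound exposure and referenced to vehicle-treated cultures.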

[6] = NCI Yeast Anticancer Drug Screen. Data for the mec2-1 strain (AID 157); details: S. cerevisiae mec2-1 strain, active compounds read high
Method in brief: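 Test agents were screened against the mec2-1 yeast strain, with defined DNA repair or cell cycle alteration. Growth was scored as inhibition against vehicle-only controls.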

[7] = NCI Yeast Anticancer Drug Screen. Data for the rad14 strain (AID 159);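 note: 0% = growth of vehicle-treated control cultures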; details: S. cerevisiae rad14 strain growth inhibition, active compounds read high
Method in brief: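 Here, inhibition of yeast growth was measured after compound exposure, using a strain with a genetic defect in DNA damage repair and vehicle-treated cultures as the reference.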

[8] = NCI Yeast Anticancer Drug Screen. Data for the sgs1 mgt1 strain (AID 161);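 note: 0% = growth of cultures given vehicle only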; details: S. cerevisiae sgs1 mgt1 strain, active compounds read high
Method in brief: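 Read-out: growth inhibition vs vehicle controls. Cells: mutant yeast strain deficient in DNA damage repair.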

[9] = NCI Yeast Anticancer Drug Screen. Data for the CLN2oe strain (AID 163);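 note: 0% = growth of vehicle-only control cultures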; details: S. cerevisiae CLN2oe strain, active compounds read high
Method in brief: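 Here, growth inhibition in a cell-cycle-altered yeast strain after compound exposure was quantified against vehicle control growth.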

[10] = NCI Yeast Anticancer Drug Screen. Data for the cln2 rad14 strain (AID 165);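 note: 0% = growth equal to vehicle treated cultures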; details: S. cerevisiae cln2 rad14 strain, active compounds read high
Method in brief: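 Growth of compound-exposed yeast (cln2 rad14 genotype) measured and expressed as inhibition relative to vehicle.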

[11] = NCI Yeast Anticancer Drug Screen. Data for the bub3 strain (AID 167); details: S. cerevisiae bub3 mutant strain, active compounds read high
Method in brief: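 Whole-cell yeast assay. The mutant strain was incubated with compounds, and growth inhibition was determined by comparison with vehicle-treated cells.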

[12] = NCI Yeast Anticancer Drug Screen. Data for the wt2 strain (AID 169);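 note: 0% = growth of vehicle-treated yeast cultures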; details: S. cerevisiae wt2 strain growth inhibition, active compounds read high
Method in brief: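 Genetically defined yeast strains from a DNA-repair/cell-cycle panel were used. Compound-exposed yeast growth was measured, and the inhibition was calculated relative to vehicle treatment.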

[13] = NCI Yeast Anticancer Drug Screen. Data for the mlh1 strain (AID 171);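 note: 0% = growth of vehicle-treated control cultures of the same strain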; details: S. cerevisiae mlh1 strain growth inhibition, active compounds read high
Method in brief: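 Here the genetically defined yeast mutant is grown with each compound, and the extent to which its growth falls below that of vehicle-exposed cells is reported.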

[14] = NCI Yeast Anticancer Drug Screen. Data for the sgs1 strain (AID 173);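 note: 0% = growth of vehicle-only control cultures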; details: S. cerevisiae sgs1 mutant, active compounds read high
Method in brief: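 Relative growth inhibition, referenced to vehicle, was determined in a yeast strain with a defined alteration affecting DNA damage repair or cell cycle control after compound exposure.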

[15] = NCI Yeast Anticancer Drug Screen. Data for the mlh1 rad18 strain (AID 175); details: S. cerevisiae mlh1 rad18 strain growth inhibition, active compounds read high
Method in brief: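 In this whole-cell yeast screen, a strain with altered DNA damage repair is challenged with compound, and its growth is measured against matched vehicle-treated controls.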

[16] = NCI Yeast Anticancer Drug Screen. Data for the rad18 strain (AID 177); details: S. cerevisiae rad18 mutant growth inhibition, active compounds read high
Method in brief: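 Screen uses a yeast strain with a defined lesion in DNA damage repair; compound effect is read as loss of growth compared to untreated vehicle cultures.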

[17] = at 5.0 µM (retest, dose inferred, filed as 0.5)
[18] = at 50.0 µM (retest, dose inferred, filed as 5.0)

Measured: growth inhibition

CCS(=O)(=O)Nc1ccc(Nc2c3ccccc3nc3ccccc23)c(OC)c1
inactive: [1]; at 1.2 µM 62% | [2]; at 1.2 µM -36% | [2]; at 3.7 µM -42% | [2]; at 11.0 µM -38% | [2]; at 33.0 µM -4% | [2]; at 100.0 µM 62% | [3]; at 1.2 µM -1% | [3]; at 3.7 µM 17% | [3]; at 11.0 µM 48% | [4]; at 1.2 µM -28% | [4]; at 3.7 µM -35% | [4]; at 11.0 µM -28% | [4]; at 33.0 µM 3% | [4]; at 100.0 µM 64% | [5]; at 1.2 µM 51% | [5]; at 50.0 µM 24.7% | [6]; at 1.2 µM -42% | [6]; at 3.7 µM -32% | [6]; [17] 12% | [6]; at 11.0 µM 7% | [6]; at 33.0 µM 69% | [6]; at 50.0 µM 11.8% | [7]; at 1.2 µM -40% | [7]; at 3.7 µM -36% | [7]; at 11.0 µM -26% | [7]; at 33.0 µM 5% | [8]; [17] 49% | [9]; at 1.2 µM -8% | [9]; at 3.7 µM -35% | [9]; at 11.0 µM -2% | [9]; at 33.0 µM 29% | [9]; at 100.0 µM 59% | [10]; [17] 43% | [10]; at 50.0 µM 53.4% | [11]; at 1.2 µM -50% | [11]; at 3.7 µM -32% | [11]; [17] 42% | [11]; at 11.0 µM -36% | [11]; at 33.0 µM 3% | [11]; [18] 65% | [11]; at 50.0 µM 50.5% | [11]; at 100.0 µM 67% | [12]; at 1.2 µM -47% | [12]; at 3.7 µM -47% | [12]; at 11.0 µM -42% | [12]; at 33.0 µM -1% | [12]; at 100.0 µM 56% | [13]; at 1.2 µM -57% | [13]; at 3.7 µM -33% | [13]; at 11.0 µM -24% | [13]; at 33.0 µM 17% | [14]; at 1.2 µM -14% | [14]; at 3.7 µM -11% | [14]; at 11.0 µM -7% | [14]; at 33.0 µM 36% | [15]; at 50.0 µM 36% | [16]; at 1.2 µM -21% | [16]; at 3.7 µM -12% | [16]; at 11.0 µM -18% | [16]; at 33.0 µM 23%
active: [1]; at 3.7 µM 82% | [1]; at 11.0 µM 88% | [1]; at 33.0 µM 90% | [1]; at 100.0 µM 93% | [3]; at 33.0 µM 77% | [3]; at 100.0 µM 84% | [5]; at 3.7 µM 79% | [5]; [17] 86% | [5]; at 11.0 µM 86% | [5]; at 33.0 µM 91% | [5]; [18] 99% | [5]; at 100.0 µM 92% | [6]; [18] 96% | [6]; at 100.0 µM 89% | [7]; at 100.0 µM 74% | [8]; [18] 98% | [8]; at 50.0 µM 80.8% | [10]; [18] 84% | [13]; at 100.0 µM 74% | [14]; at 100.0 µM 76% | [15]; [17] 77% | [15]; [18] 97% | [16]; at 100.0 µM 74%

Cc1ccc(S(=O)(=O)NC(=O)C2C(=O)CC3(CCCCC3)CC2=O)cc1
inactive: [1]; at 1.2 µM -22% | [1]; at 3.7 µM -37% | [1]; at 11.0 µM -34% | [1]; at 33.0 µM 7% | [1]; at 100.0 µM 36% | [2]; at 1.2 µM -22% | [2]; at 3.7 µM -16% | [2]; at 11.0 µM -20% | [2]; at 33.0 µM 67% | [3]; at 1.2 µM -3% | [3]; at 3.7 µM -21% | [3]; at 11.0 µM -18% | [3]; at 33.0 µM -12% | [3]; at 100.0 µM -21% | [4]; at 1.2 µM -24% | [4]; at 3.7 µM -16% | [4]; at 11.0 µM -13% | [5]; at 1.2 µM -12% | [5]; at 3.7 µM -6% | [5]; [17] 10% | [5]; at 11.0 µM -23% | [5]; at 33.0 µM 5% | [5]; [18] 25% | [5]; at 50.0 µM -9.4% | [5]; at 100.0 µM 35% | [6]; at 1.2 µM -25% | [6]; at 3.7 µM -30% | [6]; [17] 12% | [6]; at 11.0 µM 20% | [6]; [18] 26% | [6]; at 50.0 µM 30.1% | [7]; at 1.2 µM -29% | [7]; at 3.7 µM -44% | [7]; at 11.0 µM 3% | [8]; [17] 11% | [8]; [18] 21% | [8]; at 50.0 µM -16.6% | [9]; at 1.2 µM -12% | [9]; at 3.7 µM 1% | [9]; at 11.0 µM 4% | [10]; [17] 5% | [10]; [18] -1% | [10]; at 50.0 µM -8.9% | [11]; at 1.2 µM -5% | [11]; at 3.7 µM 23% | [11]; [17] 20% | [11]; at 11.0 µM 5% | [11]; [18] 16% | [11]; at 50.0 µM -17.9% | [12]; at 1.2 µM -39% | [12]; at 3.7 µM -28% | [12]; at 11.0 µM 20% | [13]; at 1.2 µM -2% | [13]; at 3.7 µM -11% | [13]; at 11.0 µM 13% | [14]; at 1.2 µM -12% | [14]; at 3.7 µM -8% | [14]; at 11.0 µM 4% | [14]; at 33.0 µM 68% | [15]; [17] 42% | [15]; at 50.0 µM -61.4% | [16]; at 1.2 µM -15% | [16]; at 3.7 µM -2% | [16]; at 11.0 µM -16% | [16]; at 33.0 µM 14% | [16]; at 100.0 µM 48%
active: [2]; at 100.0 µM 83% | [4]; at 33.0 µM 80% | [4]; at 100.0 µM 85% | [6]; at 33.0 µM 79% | [6]; at 100.0 µM 83% | [7]; at 33.0 µM 82% | [7]; at 100.0 µM 86% | [9]; at 33.0 µM 77% | [9]; at 100.0 µM 84% | [11]; at 33.0 µM 72% | [11]; at 100.0 µM 74% | [12]; at 33.0 µM 84% | [12]; at 100.0 µM 83% | [13]; at 33.0 µM 82% | [13]; at 100.0 µM 88% | [14]; at 100.0 µM 79% | [15]; [18] 71%
